The list is not random: actives were taken first. Their share in the collection is about 11%.
VACV Venus inh: vaccinia inhibition (Venus reporter). Vaccinia virus Venus reporter expression, fluorescence. Potency, µM (titrated, usually from 36.5 µM), actives largely listed as inhibitors. 330,000 compounds, 0.46% hits; calls by dose curve; tested in A549 cells; further: nearly all actives have a fitted effect of over 30% in size
HCV inhibitor: HCV inhibition. 340,000 compounds, 3.4% hits. Huh7.5.1 HCVcc-Cre infection, luciferase reporter, 44 h. AID 651820. Potency, µM (highest dose often 41.8 µM), hits mostly inhibitors
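Reporter virus HCVcc-Cre (~0.5 moi) infects cells exposed to compound; seeding density 1,000 cells/well with 4 h settling beforehand. Luminescence, 15 sec read, taken 44 h post-infection following a 15 min RT substrate incubation.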
Vaccinia mCherry: inhibitors of vaccinia virus infection (mCherry reporter signal) | Vaccinia virus mCherry reporter infection, fluorescence | Potency, µM (doses to about 36.5 µM), hits mostly inhibitors | 310,000 compounds, 0.63% hits | AID 720579; calls by dose curve; tested in A549 cells; further: nearly all actives have a fitted effect of over 35% in size
Pf growth 48h: P. falciparum growth inhibition at 48 hours (one generation); P. falciparum luciferase growth in erythrocytes, 48 h; 310,000 compounds, 5.9% hits; Potency, µM (doses to about 28.7 µM), actives largely listed as inhibitors
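Cell-based growth assay: transgenic P. falciparum expressing firefly luciferase, cultured in red cells within RPMI 1640 containing 0.5% w/v Albumax, 24 mM bicarbonate and gentamycin. A drop in luciferase activity indicates inhibition.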
Pf growth 96h: P. falciparum growth inhibition at 96 hours; AID 504834; Potency, µM (top dose mostly 28.7 µM), actives largely listed as inhibitors; P. falciparum luciferase reporter growth, 96 h; 320,000 compounds, 6.9% hits
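Plates of compound plus infected erythrocytes (2% hematocrit, 0.05% parasitemia final) incubate 96 hours, 37 C, 5% CO2. Detection reagent added; reduced luminescence from the parasites' luciferase reporter flags inhibition.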
NS1 function inh: inhibitors of influenza NS1 protein function; Potency, µM (top dose mostly 46.1 µM); 270,000 compounds, 0.4% hits; AID 2326; calls by dose curve; further: actives are rising curves; nearly all actives have a fitted effect of over 50% in size
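Growth recovery, yeast-based: influenza A NS1 expressed in S. cerevisiae causes slow growth, and suppressors are detected by OD600. The parent strain without NS1 is used as positive control.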
Each line names hits and unclear results; the compound was inactive in the other large screens. Unless noted, the call rests on the fitted dose curve; in most records, active means well fitted inhibition curve with a large enough effect; inconclusive means small, poorly fitted or top-dose-only effect, or another doubt; inactive means no such curve, though single readings can be large or run the other way.

CCn1c(=O)c2cc(C(=O)NCCOC)sc2c2ccccc21	HCV inhibitor 10µM
CC(=O)Nc1ccc2c(c1)nc(CCN1CCC(C)CC1)n2C	none (no result: VACV Venus inh, Vaccinia mCherry, Pf growth 48h)
CN(C)CCNC(=O)c1onc(CSc2ccc(F)cc2)c1C(=O)NCCN(C)C	HCV inhibitor inconclusive, Pf growth 48h 13µM
COc1cccc(C2NC(C)(C(=O)O)C3C(=O)N(C(C)C)C(=O)C23)c1O (configuration not stated)	NS1 function inh inconclusive (no result: Pf growth 48h)
CCN(CC)CC(=O)Nc1sc(C)cc1C(=O)c1ccccc1	HCV inhibitor 8.9µM, Pf growth 48h 3.3µM
O=C(O)c1ccc(Nc2ccc([N+](=O)[O-])c3nonc23)cc1	Pf growth 96h inconclusive
O=C(NCCNc1ccc([N+](=O)[O-])cc1C(F)(F)F)c1cccc(F)c1	VACV Venus inh inconclusive, HCV inhibitor inconclusive, Vaccinia mCherry inconclusive, Pf growth 48h inconclusive, Pf growth 96h inconclusive
COc1ccc(CCNC(=O)CSc2nc3ccccc3nc2Cc2ccc(Cl)cc2)cc1OC	none (no result: HCV inhibitor, Pf growth 48h, Pf growth 96h, NS1 function inh)
Clc1ccc(-c2nn3c(-c4ccccc4)nnc3s2)cc1	Pf growth 96h inconclusive (no result: VACV Venus inh, Vaccinia mCherry)
COc1cc(OC)c(C(=O)/C=C/c2ccccc2)c(O)c1O	VACV Venus inh inconclusive, Vaccinia mCherry inconclusive, Pf growth 48h inconclusive, Pf growth 96h 12µM
O=[N+]([O-])c1ccc(O)c(C=Nc2ccc3nc(-c4ccccc4)[nH]c3c2)c1	Pf growth 96h 1.5µM
O=C1N(Cc2cccc(Cl)c2)C[C@@H]2C[C@@H](c3cccn3-c3ccccn3)N3CCC[C@@]123	HCV inhibitor 6.3µM, Pf growth 48h 12µM, Pf growth 96h inconclusive
CCCn1c(NC(=O)c2ccc(F)cc2)nc2ccccc21	none (no result: NS1 function inh)
COc1ccc(-c2noc(N3CCC(C(=O)NC(C)c4ccccc4)CC3)n2)cc1 (configuration not stated)	HCV inhibitor inconclusive, Pf growth 48h inconclusive
Oc1ccccc1CNc1ccc(Br)cn1	VACV Venus inh 14µM, HCV inhibitor inconclusive (no result: Vaccinia mCherry)
Cc1ccccc1C(=O)N1CCC(C(=O)OCc2nc(N)nc(Nc3ccccc3)n2)CC1	Pf growth 48h inconclusive, Pf growth 96h 13µM (no result: VACV Venus inh, Vaccinia mCherry, NS1 function inh)
CCCNCC(=O)Nc1cccc(S(=O)(=O)NC2=NCCCCC2)c1	none (no result: Pf growth 48h, Pf growth 96h, NS1 function inh)
CC(C)Nc1nc(Cl)nc(NN(C)c2nc(N(C)C)nc(N(C)C)n2)n1	HCV inhibitor inconclusive, Pf growth 48h inconclusive, Pf growth 96h inconclusive
CCN1CCCC1CNCc1ccc(OCc2ccc(Cl)nc2)c(OC)c1 (configuration not stated)	Pf growth 48h inconclusive, Pf growth 96h inconclusive
COc1cc(C(=O)Oc2cccnc2)cc(OC)c1OC	none (no result: VACV Venus inh, Vaccinia mCherry)
O=Cc1ccccc1OCCOc1ccc([N+](=O)[O-])cc1	Pf growth 96h inconclusive (no result: VACV Venus inh, Vaccinia mCherry, NS1 function inh)
COc1cc(O)cc(O)c1C(=O)/C=C/c1ccccc1	HCV inhibitor inconclusive, Vaccinia mCherry inconclusive, Pf growth 48h inconclusive
O=C(OCC1CC(c2ccccc2)=NO1)c1ccc(Br)cc1 (configuration not stated)	none
C=CCNC(=O)c1cc2sccc2n1C	HCV inhibitor inconclusive
Cc1ccc(S(=O)(=O)N2CCCCC2)cc1C(=O)Nc1ccccn1	Pf growth 48h 3.3µM, Pf growth 96h 2.1µM
CCC(C(=O)Nc1ccncc1)c1ccccc1 (configuration not stated)	Pf growth 48h 4.7µM
CC(=O)C(=Nc1ccccc1Cl)NNc1ccc(Cl)cc1	HCV inhibitor inconclusive, Pf growth 48h 12µM, Pf growth 96h 4.7µM, NS1 function inh inconclusive
CCOC(=O)c1ccc(Oc2nc(NC)nc(OC)n2)cc1	VACV Venus inh inconclusive, Pf growth 48h 13µM
COc1cccc(C(=O)CSc2nnc(COc3cccc4cccnc34)o2)c1	HCV inhibitor inconclusive, Pf growth 48h inconclusive
COc1cccc(CN2CCN(Cc3nc(-c4cccs4)oc3C)CC2CCO)c1 (configuration not stated)	Pf growth 48h 9.3µM, Pf growth 96h inconclusive (no result: VACV Venus inh, Vaccinia mCherry)
Cc1cc(C)nc(NC(N)=NCCc2ccccc2)n1	VACV Venus inh inconclusive, HCV inhibitor 11µM, Vaccinia mCherry inconclusive (no result: Pf growth 48h, Pf growth 96h, NS1 function inh)
O=C(NN1CC(C(=O)OCc2ccccc2F)CC1=O)c1ccccc1 (configuration not stated)	none
Cc1cc2ncc(Cl)nc2cc1C	none
O=C(Nc1ccnn1C1CCN(Cc2cc(Cl)ccc2O)CC1)c1cccnc1	Pf growth 48h inconclusive
COc1ccccc1CNC(=O)C1CCCN(S(=O)(=O)c2ccc3c(c2)C(C)(C)C(=O)N3C)C1 (configuration not stated)	HCV inhibitor inconclusive, Pf growth 48h inconclusive
CCCCCC(=O)O[C@@]1(C(C)=O)CCC2C3CCC4=CC(=O)CC[C@@]4(C)C3CC[C@]21C (some centres not stated)	none (no result: HCV inhibitor, Pf growth 48h, Pf growth 96h, NS1 function inh)
C=C[C@@H]1c2ccccc2N(S(=O)(=O)c2ccc(C)cc2)[C@H](c2ccccc2C(F)(F)F)C1(C#N)C#N	Vaccinia mCherry inconclusive, Pf growth 48h inconclusive, Pf growth 96h inconclusive (no result: NS1 function inh)
Cc1ccc(-c2nc(CSCC(=O)NCCCN3CCOCC3)c(C)o2)cc1	none (no result: VACV Venus inh, Vaccinia mCherry, Pf growth 96h)
O=C(Nc1ccc(Br)cc1F)c1ccc2c(c1)N(Cc1ccccc1)C(=O)CS2=O (configuration not stated)	Pf growth 48h inconclusive, Pf growth 96h inconclusive
COc1ccc(/C=N/NC(=O)c2nonc2C)cc1	none (no result: Vaccinia mCherry)
CCN1CCN(c2ccc(S(=O)(=O)N3CCCCC3)cc2NC(=O)c2ccc(F)cc2)CC1	Pf growth 48h inconclusive, Pf growth 96h 9.28µM
CCn1c(SCC(=O)c2ccccc2)nc2sc3c(c2c1=O)CCN(C)C3	HCV inhibitor inconclusive, Pf growth 48h inconclusive, Pf growth 96h 2.9µM
OC(CNCc1ccco1)Cn1c2ccccc2c2ccccc21 (configuration not stated)	HCV inhibitor inconclusive, Pf growth 48h 2.3µM (no result: VACV Venus inh, Vaccinia mCherry)
CCOC(=O)C1=C(C)C2C3C(=O)N(c4cc(C)ccc4C)C(=O)C3C1(C)C1C(=O)N(c3cc(C)ccc3C)C(=O)C21 (configuration not stated)	Pf growth 48h 13µM, Pf growth 96h inconclusive
CCOC(=O)c1[nH]c(C)c(C(=O)OCCOc2cccc(C)c2)c1C	HCV inhibitor inconclusive, Pf growth 48h 7.4µM, Pf growth 96h 2.6µM
CCCC(CCC)C(=O)Nc1ccc2c(c1)N(C(=O)CN1CCN(C)CC1)c1ccccc1CC2	HCV inhibitor inconclusive, Pf growth 48h 5.22µM
CC(=O)Nc1ccc(N(CC(O)Cn2c3ccccc3c3ccccc32)S(=O)(=O)c2ccc(C)cc2)cc1 (configuration not stated)	VACV Venus inh inconclusive, HCV inhibitor inconclusive, Vaccinia mCherry inconclusive, Pf growth 48h 9.3µM, NS1 function inh inconclusive
O=C1C=C(c2ccc(Cl)c(C(F)(F)F)c2)C[C@@H](c2ccc(Cl)cc2)C1	Pf growth 48h inconclusive (no result: NS1 function inh)
CCOc1ccc(NC(=O)c2ccc3c(c2)N(Cc2ccc(F)cc2)C(=O)CS3=O)cc1 (configuration not stated)	Pf growth 48h 10.4µM, Pf growth 96h inconclusive, NS1 function inh inconclusive
CCC(C(=O)NCc1ccc(C)cc1)c1ccccc1 (configuration not stated)	Pf growth 96h 15µM (no result: VACV Venus inh, Vaccinia mCherry)
CC(=O)c1cccc(NC(=O)Cn2cnc(S(=O)(=O)N3CCCCC3)c2)c1	none (no result: VACV Venus inh, Vaccinia mCherry)
COc1ccc(Oc2ccc(/C=C/C(=O)c3ccc(O)cc3)cc2[N+](=O)[O-])cc1	VACV Venus inh inconclusive, HCV inhibitor inconclusive, Vaccinia mCherry inconclusive, Pf growth 48h 12µM, Pf growth 96h 12µM
O=S(=O)(Nc1cc(Sc2cccc3cccnc23)c(O)c2ccccc12)c1ccccc1	HCV inhibitor inconclusive, Pf growth 48h 3.3µM (no result: VACV Venus inh, Vaccinia mCherry)
